Screening data (PubChem)
Hits are enriched below; roughly 10% of the tested compounds scored in any of these assays.
GPT2 inh – blocks human glutamate pyruvate transaminase 2. Q8TD30. Recombinant GPT2, coupled pyruvate oxidase/HRP Amplex Red fluorescence. Potency, µM (highest dose often 57.7 µM), for the others: top-dose activity change, negative = inhibition, hits mostly inhibitors. actives 0.25% (n = 100,000). AID 1671188; note: % is set by controls: 0 for no effect and ±100 for the full control effect; nearly all actives have a fitted effect of over 60% in size
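Fluorescence of coupled pyruvate oxidase/HRP/Amplex Red system (50uM Amplex, 30 min, dark) reports pyruvate formed by GPT2. Enzyme reaction: 10ng/uL GPT2, 2mM L-alanine, 250uM a-KG, 30 min room temperature, pH 7.5; 50uM AOA control.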
NPR1 antag – blocks ANP-stimulated signaling of human Npr1 receptor; P16066; HEK293 hNpr1 GloSensor cGMP, ANP-stimulated luminescence; Potency, µM (series often up to 46.3 µM), for the others: top-dose activity change, negative = inhibition, usual class: inhibitors; actives 1.6% (n = 76,000); calls by dose curve; note: % is set by controls: 0 for no effect and ±100 for the full control effect; nearly all actives have a fitted effect of over 60% in size
Target sequence (P16066 whole entry, looked up): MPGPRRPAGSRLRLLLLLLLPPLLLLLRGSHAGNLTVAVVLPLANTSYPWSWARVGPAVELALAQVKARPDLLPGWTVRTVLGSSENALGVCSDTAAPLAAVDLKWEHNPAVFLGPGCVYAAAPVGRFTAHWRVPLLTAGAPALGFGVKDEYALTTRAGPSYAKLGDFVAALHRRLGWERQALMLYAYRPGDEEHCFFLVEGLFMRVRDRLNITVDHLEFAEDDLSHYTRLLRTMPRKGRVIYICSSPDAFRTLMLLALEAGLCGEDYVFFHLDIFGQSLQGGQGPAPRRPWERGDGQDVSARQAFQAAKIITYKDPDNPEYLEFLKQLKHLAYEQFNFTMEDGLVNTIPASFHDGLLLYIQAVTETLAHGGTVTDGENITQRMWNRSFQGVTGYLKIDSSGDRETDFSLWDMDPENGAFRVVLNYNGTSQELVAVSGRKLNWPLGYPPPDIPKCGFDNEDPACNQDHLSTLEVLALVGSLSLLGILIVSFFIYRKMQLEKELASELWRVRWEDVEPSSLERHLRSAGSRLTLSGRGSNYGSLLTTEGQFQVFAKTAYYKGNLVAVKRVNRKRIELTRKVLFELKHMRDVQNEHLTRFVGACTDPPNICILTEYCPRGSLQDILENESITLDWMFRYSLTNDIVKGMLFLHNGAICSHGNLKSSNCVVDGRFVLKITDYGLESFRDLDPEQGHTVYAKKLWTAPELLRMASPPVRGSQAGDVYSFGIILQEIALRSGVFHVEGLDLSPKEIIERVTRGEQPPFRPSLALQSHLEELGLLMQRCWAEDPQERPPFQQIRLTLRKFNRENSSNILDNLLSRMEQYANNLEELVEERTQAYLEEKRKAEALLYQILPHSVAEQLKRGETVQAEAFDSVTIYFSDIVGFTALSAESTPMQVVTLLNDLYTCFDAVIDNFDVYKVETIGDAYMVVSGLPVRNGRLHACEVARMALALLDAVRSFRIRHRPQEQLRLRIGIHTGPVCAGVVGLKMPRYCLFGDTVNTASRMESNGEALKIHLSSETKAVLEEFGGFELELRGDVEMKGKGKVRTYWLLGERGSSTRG
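HEK293 cells stably expressing human Npr1 and cGMP GloSensor pGS-40F, loaded 2 h with 2% GloSensor reagent, given compound 30 min at room temperature. Luminescence read before and 20 min after 0.1 nM hNppA.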
HEK293 tox – cytotoxic compounds in HEK 293 cells. HEK 293 viability, ATP luminescence (CellTiter-Glo), 48-72 h. actives 6.6% (n = 94,000). Potency, µM (top dose mostly 115 µM), for inactives: top-dose activity change, negative = cytotoxicity, actives largely listed as inhibitors; note: % is set by controls: 0 for no effect and ±100 for the full control effect; nearly all actives have a fitted effect of over 60% in size
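HEK 293 cells seeded at 250 cells/well were exposed to compound for 48 or 72 hr at 37 degree Celsius. Viability taken as ATP content by CellTiter-Glo luminescence.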
FLuc inh-1 – blocks purified firefly luciferase enzyme activity; actives 2.5% (n = 76,000); P08659; purified P. pyralis luciferase, luminescence, biochemical; Potency, µM (doses to about 115 µM), most hits filed as inhibitors; note: % is set by controls: 0 for no effect and ±100 for the full control effect; nearly all actives have a fitted effect of over 65% in size
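FLuc 10nM, D-luciferin 10uM, ATP 10uM, Mg acetate 10mM, Tris acetate pH 7.5, Tween/BSA; cpd qHTS; enzyme added last; CCD luminescence.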
3T3 cytotox – cytotoxic compounds in NIH 3T3 cells. actives 4.3% (n = 94,000). NIH 3T3 viability, CellTiter-Glo ATP luminescence, 48-72 h. Potency, µM (series often up to 96.7 µM), without a hit: at the highest dose activity change, negative = cytotoxicity, hits mostly inhibitors; note: % is set by controls: 0 for no effect and ±100 for the full control effect; nearly all actives have a fitted effect of over 55% in size
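ATP-dependent luminescence (CellTiter-Glo) served as the viability signal for NIH 3T3 cells treated with compound for 48 or 72 hr at 37 °C.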
FLuc SDR no ATP – binders stabilizing firefly luciferase, without ATP | Potency, µM (series often up to 32.7 µM), inactives show at the top dose activation (signal gain), most hits filed as activators | Purified FLuc-C-HiBiT, Nano-Glo HiBiT luminescence, no ATP | AID 1963318 | actives 7.8% (n = 1,300) | shares compounds with FLuc inh-1; note: nearly all actives have a fitted effect of over 55% in size
FLuc SDR ATP – firefly luciferase binding stabilization, ATP added; shares compounds with FLuc inh-1; purified FLuc-C-HiBiT + ATP, HiBiT complementation luminescence; Potency, µM (titrated, usually from 32.7 µM), without a hit: at the highest dose activation (gain of signal), hits mostly activators; actives 8.7% (n = 1,300); AID 1963319;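 note: signal reports ligand binding via conformational change of the enzyme rather than luciferase catalysis; % of control where 0% means no effect; nearly all actives have a fitted effect of over 55% in size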
FLuc inh-2 – firefly luciferase enzyme inhibition | AID 1963320 | Potency, µM (top dose mostly 32.7 µM), for inactives: at the highest dose activity change, negative = inhibition, usual class: inhibitors | actives 42% (n = 1,300) | purified FLuc-C-HiBiT enzyme, luciferin luminescence | shares compounds with FLuc inh-1; note: % is set by controls: 0 for no effect and ±100 for the full control effect; nearly all actives have a fitted effect of over 70% in size
* marks the source's active call; other numbers are inactive results; i = inactive; ? = inconclusive; . = no result shown; [ ] = remark or other dose. Unless noted, calls come from the whole dose curve; as a rule, active = well fitted curve in the direction sought with a large enough effect; inconclusive = small, poorly fitted or top-dose-only effect, or another doubt; inactive = no such curve, though single readings can be large; an effect the other way counts as inactive or inconclusive. Potency is the fitted concentration of half-maximal effect.

SMILES	GPT2 inh	NPR1 antag	HEK293 tox	FLuc inh-1	3T3 cytotox	FLuc SDR no ATP	FLuc SDR ATP	FLuc inh-2
COc1ccc2cc(C3CN(C(=O)CNC(=O)C(C)C)CCO3)ccc2c1 (centres undefined)	-3.6%	3.7%	-25.1%	8.91µM*	-19.4%	?	?	?
CC(C)C(=O)NC1CCN(c2ccnc3ccnn23)C1 (centres undefined)	2.2%[88.5 µM]	.	?	.	?	.	.	.
COc1ccc(CCNC(=O)C2CCCN(c3nc4c(C)cc(C)cc4s3)C2)cc1OC (centres undefined)	.	.	.	.	.	17.4%	19.7%	?
COc1cccc(C(=O)Nc2ccc3c(N4CCOCC4)ncnc3c2)c1	i	3.8%	-76.7%	?	-59.4%	.	.	.
C=CCN(C)C(=O)[C@@H](C)C1CC[C@@]2(C)Cc3sc(CSc4ccccc4)nc3[C@@H](C)[C@@H]2[C@H]1O (some centres undefined)	-16.6%	-12.0%	-8.7%	i	-33.7%	.	.	.
COc1ccccc1-c1cc(-c2cccnc2)c2cncn2c1	-1.1%[88.5 µM]	-3.0%[70.6 µM]	?	i	?	.	.	.
CN1CCN(C(=O)c2ccc3nnc(-c4ccc([S+](C)(=O)[O-])cc4)n3c2)CC1	-7.1%	.	-11.9%	.	-13.0%	.	.	.
COc1ccc(CC(=O)NC2CCN(Cc3ccc(-c4ccsc4)cc3)C2)cc1 (centres undefined)	1.8%	.	?	.	?	.	.	.
CSc1ccc(-c2cccc(C(=O)NCC(=O)N3CCCCC3)c2)cc1	3.3%	.	?	.	?	.	.	.
O=C(c1ccc(F)cc1F)N1CCN(c2cc(-c3ccccc3)[nH]n2)CC1	-4.8%	-1.6%	?	i	-26.6%	.	.	.
O=C(NCCc1cccs1)C1CCN(C(=O)c2ncn3c2COC(c2ccccc2)C3)CC1 (centres undefined)	2.0%	-7.4%	-9.2%	7.08µM*	-5.8%	13.1%	?	4.42µM*
CCN(CC)S(=O)(=O)c1ccc2nc(NC(=O)c3cccnc3)sc2c1	.	.	.	.	.	16.0%	11.1%	?
C[S+](=O)([O-])N1CC2(Cc3ccccc31)CN(C(=O)Nc1ccc(Cl)cc1)C2	i	.	-26.7%	.	?	.	.	.
Cc1ccc(-c2cc(N)n(-c3ccc(C)cc3)n2)cc1	.	.	.	.	.	23.3%	13.9%	?
CCCCNC(=O)C1CCN(C(=O)c2ncn3c2COC(c2ccccc2)C3)CC1 (centres undefined)	i	1.9%	-2.3%	7.08µM*	2.3%	13.8%	?	?
CC(=O)Nc1cccc2ccc(OCc3nnc(C(=O)N4CCC[C@@H]4c4ccc(Br)cc4)n3Cc3ccccc3)cc12	0.8%	-24.5%	?	i	?	.	.	.
COc1cccc(CNC(=O)N2c3ccccc3CC2c2noc(C3CCOCC3)n2)c1 (centres undefined)	i	-3.7%	-22.6%	5.01µM*	-29.7%	13.7%	14.4%	?
CNC(=O)N1CCC(C2CCN(C(=O)Cc3ccccc3)C2)CC1 (centres undefined)	-13.4%	1.9%	-22.4%	i	-10.4%	.	.	.
CN1CCCCCCN(C(=O)c2cccs2)[C@H]2CCC[C@H]2C1=O	-12.2%	0.4%	-20.7%	i	0.0%	.	.	.
Cc1[nH]nc2c1C(c1ccc(Cl)cc1)C(C#N)=C(N)O2 (centres undefined)	?	-5.3%	?	i	-22.4%	11.0%	8.4%	-8.6%
COc1ccc(-c2cc(N3CCC(NC(=O)c4cc(OC)c(OC)c(OC)c4)C3)n[nH]2)cc1 (centres undefined)	-20.1%	0.5%	?	i	-19.4%	.	.	.
CCC(=O)N1CCN(c2nc3c(s2)CC(C(=O)Nc2ccc(F)cc2C)CC3)CC1 (centres undefined)	i	-16.0%	?	i	-15.6%	.	.	.
CCOc1ccccc1C(=O)Nc1cccc(-c2nc3ccccc3s2)c1	.	.	.	.	.	13.5%	11.0%	?
O=C(NC1CCCCC1)c1ccc(CN2C(=O)NC3(CCS(=O)(=O)CC3)C2=O)cc1	3.0%	0.1%	9.8%	i	1.5%	.	.	.
CCCc1ccc(OCc2ccc(C(=O)Nc3ccccc3C(=O)OC)o2)cc1	.	.	.	.	.	11.7%	?	?
